From PubChem BioAssay
Only some compounds are listed: those with a hit (about 0.74% of all), similar ones and a draw of the others.
PKA inh = blocks human protein kinase A activity; P17612; PKA Kemptide phosphorylation, Kinase-Glo ATP luminescence; inhibition, % at 6 µM; 65,000 compounds, 0.1% hits; AID 524;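 active = inhibition above the screen-wide mean inhibition plus 3 SD, cut at about 21% in these data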
ROCK2 blocker = ROCK2 (human) kinase inhibition; O75116; purified ROCK2, Kinase-Glo ATP depletion luminescence; inhibition, % at 6 µM; 60,000 compounds, 0.35% hits; AID 604;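 active = inhibition above the screen-wide mean inhibition plus 3 SD, cut at about 18% in these data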;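 also: plate controls were DMSO wells for no effect and Y-27632 control wells after no-enzyme background subtraction for full effect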
PLK1 inh = blocks human PLK1 kinase activity | AID 619 | 97,000 compounds, 0.53% hits | inhibition, % at 10 µM | recombinant PLK1 kinase, TR-FRET peptide phosphorylation | P53350;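 active = inhibition of 50% or more in the single-concentration screen; inactive = inhibition below 50%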;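 also: 0% = DMSO max control and 100% = H-89 dihydrochloride min control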
Target sequence (P53350 whole entry, looked up): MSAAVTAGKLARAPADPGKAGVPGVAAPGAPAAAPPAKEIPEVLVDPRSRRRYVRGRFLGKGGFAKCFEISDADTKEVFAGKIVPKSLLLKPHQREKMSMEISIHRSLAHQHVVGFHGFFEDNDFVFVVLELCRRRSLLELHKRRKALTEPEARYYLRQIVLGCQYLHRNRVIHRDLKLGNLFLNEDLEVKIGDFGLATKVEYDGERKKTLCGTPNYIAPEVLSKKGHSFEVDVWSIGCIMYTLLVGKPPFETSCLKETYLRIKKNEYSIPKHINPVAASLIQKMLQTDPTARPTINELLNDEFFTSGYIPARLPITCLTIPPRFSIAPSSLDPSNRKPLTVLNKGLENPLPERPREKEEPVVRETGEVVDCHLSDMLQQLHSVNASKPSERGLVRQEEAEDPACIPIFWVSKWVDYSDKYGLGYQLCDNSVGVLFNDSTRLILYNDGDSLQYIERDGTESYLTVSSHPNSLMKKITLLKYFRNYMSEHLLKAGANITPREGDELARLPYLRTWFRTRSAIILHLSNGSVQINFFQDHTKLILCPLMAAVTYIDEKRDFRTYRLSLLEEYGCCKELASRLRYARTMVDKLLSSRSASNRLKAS
Plk1 PBD FP = blocks phosphopeptide binding to human Plk1 polo box domain; P53350; inhibition, %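 (tested at about 20 µM)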; Plk1 PBD phosphopeptide binding, fluorescence polarization; 97,000 compounds, 0.13% hits; in the data active = inhibition above about 34%, passing the limit was not always enough
PLK1 confirm = confirmation of human PLK1 kinase inhibitors; shares compounds with PLK1 inh; AID 744; inhibition, % at 10 µM; recombinant PLK1 kinase, TR-FRET peptide phosphorylation; 210 compounds, 20% hits;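 active = inhibition at or above 50% in each of two repeat confirmation tests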;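 also: 0% = DMSO max control and 100% = H-89 kinase-blocked min control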
TR-FRET interf = counter-screen for Plk1 inhibitors: compound assay interference; shares compounds with PLK1 inh; Plk1 TR-FRET assay interference, compound added post-reaction; inhibition (interference), % at 10 µM; 210 tested, under 10 active;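 active = both duplicate runs show 50% or greater inhibition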;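 also: 0% = DMSO max control and 100% = H-89 min control inhibited reaction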
* = called active by the depositor; / = not tested or not shown.

SMILES	PKA inh	ROCK2 blocker	PLK1 inh	Plk1 PBD FP	others
Cc1nc2ccc(NC(=O)C3CCN(S(=O)(=O)c4cccs4)CC3)cc2s1	0	-3	53*	14
O=C1CSC(c2c(F)cccc2Cl)N1c1cccc(F)c1 (stereo not drawn)	/	/	-10	-19
CCOC(=O)CNC(c1ccccc1)c1cc(Br)ccc1NC(=O)OCC (stereo not drawn)	/	/	93*	9	PLK1 confirm=-1;TR-FRET interf=-54
Cc1c(NC(=O)C(C)N2C(=O)C3C4C=CC(C4)C3C2=O)c(=O)n(-c2ccccc2)n1C (stereo not drawn)	3	2	71*	-20	PLK1 confirm=-6;TR-FRET interf=-47
CC(C)N(Cc1nc(-c2ccccc2)no1)C(=O)c1ccc(Cl)cc1	2	12	-8	-12
Cc1cc(C)c2nc(Nc3nc(C)cc(=O)[nH]3)nc(C)c2c1	3	2	/	/
Cc1ccc(C)c(N2CCN(S(=O)(=O)c3c(C)noc3/C=C/N(C)C)CC2)c1	2	-1	-5	-7
CSc1c(-c2ccccc2)nc2ccc(Cl)cc2c1C(=O)O	/	/	-19	-3
CSC1=NCCN1C(=O)COc1ccccc1	-7	-1	69*	1
O=C(c1ccc(CS(=O)(=O)c2ccc(Br)cc2)o1)N1CCCCCC1	10	6	-18	3
O=C1NCCCC2c3c(cc(Br)c(O)c3Br)OC12N1CCCCC1 (stereo not drawn)	/	/	-6	-24
CCC(C)(C)n1nnnc1C(c1cccnc1)N1CCN(c2cccc(C(F)(F)F)c2)CC1 (stereo not drawn)	/	/	-7	-16
Clc1cccc(Nc2c3c(nc4ncnn24)CCC3)c1	8	6	54*	-11
CCC1=NNc2cccc3c(OC)ccc1c23	/	/	68*	-1
CC1CCCN(S(=O)(=O)c2ccc(S(=O)(=O)NC(C)c3cccs3)cc2)C1 (stereo not drawn)	/	/	-6	-11
O=C(c1cn(-c2ccccc2)nc1-c1cccs1)N1CCN(c2ccc(F)cc2)CC1	/	/	-6	-10
CC(C)N(Cc1nc(-c2ccc(Cl)cc2)no1)C(=O)CCCN1C(=O)c2ccccc2C1=O	4	4	54*	-6
COC1CCCCC1NS(=O)(=O)c1ccc(Cl)cc1 (stereo not drawn)	5	-2	68*	-5
O=C(Nc1ncc2c(n1)-c1ccccc1CC2)c1ccc(Cl)cc1	/	/	123*	-10	PLK1 confirm=12;TR-FRET interf=-46
CC1CCCCN1c1nnc(NC(=O)c2cc(-c3ccc(Br)cc3)on2)s1 (stereo not drawn)	/	/	-12	0
O=c1cc(-c2ccccc2)[nH]c2ccccc12	7	2	-8	1
COCCn1c(SCC(=O)Nc2cc(C)on2)nnc1-c1c[nH]c2ccccc12	4	2	71*	-2	PLK1 confirm=0;TR-FRET interf=-51
N#Cc1c(Cl)c(Cl)c2nnc(-c3ccc(Br)cc3)n2c1Cl	/	/	-11	9
COCCCNC(=O)c1ccc(CS(=O)(=O)c2ccc(Br)cc2)o1	-6	1	75*	-16	PLK1 confirm=-6;TR-FRET interf=-50
Cc1cc([N+](=O)[O-])c(NCCCCCCO)c([N+](=O)[O-])c1	/	/	-24	-32
SMILES	PKA inh	ROCK2 blocker	PLK1 inh	Plk1 PBD FP	others
CCc1nnc(NC(=O)CSc2nc3c(cc2C#N)CCC3)s1	9	7	-15	12
O=c1ccc2cc3c([nH]c4ccc(Br)cc43)oc-2c1O	7	5	71*	6	PLK1 confirm=22;TR-FRET interf=-20
Nc1ccc2[nH]ncc2c1	0	32*	/	/
CCSc1nnc2c(n1)OC(c1ccc(C(=O)O)cc1)N(C(C)=O)c1ccccc1-2 (stereo not drawn)	10	4	65*	29
COCCn1c(SCc2cccnc2)nnc1-c1c[nH]c2ccccc12	0	-1	75*	-21	PLK1 confirm=-9;TR-FRET interf=-47
O=C(NCc1ccc2c(c1)OCO2)c1ccc2snnc2c1	6	38*	-5	10
Cc1occc1-c1nnc(SCC(=O)c2c[nH]c3ccccc23)n1C	7	/	1	-5
N#CC1=C(N)SC(N)=C(C#N)C1c1cccc(O)c1	/	/	19	-56
Cc1cc(N)ccc1N1CCCC1	/	/	80*	11	PLK1 confirm=20;TR-FRET interf=-24
CCOC(=O)Nc1ccc(C)cc1Br	4	3	1	-13
O=C(COc1ccccc1C(=O)N/N=C\c1ccc(O)c(O)c1)N/N=C/c1ccc(O)c(O)c1	/	/	86*	5	PLK1 confirm=72*;TR-FRET interf=69*
O=C(Oc1cccc2ccccc12)c1ccncc1	/	/	-9	23
CCn1c(SCC(=O)N2CCOCC2)nc(O)cc1=O	8	6	71*	-13	PLK1 confirm=-15;TR-FRET interf=-51
Cc1c(C(=O)Nc2ccc3oc(-c4cccnc4)nc3c2)oc2ccccc12	-1	20*	-14	12
CCOC(=O)C1C(=O)Oc2ccc3ccccc3c2C1C1CCOC1=O (stereo not drawn)	1	2	63*	11
O=C(c1ccccc1)c1ccc2nc[nH]c2c1	14	33*	48	-25
CCOC(=O)c1c(C)n(C)c2ccc(OCC(O)CN3CCN(C)CC3)cc12 (stereo not drawn)	-4	6	75*	9	PLK1 confirm=-7;TR-FRET interf=-44
CCn1c(SCC(=O)N2CCCCC2)nc(O)cc1=O	/	/	-12	2
Cc1ccc(-c2csc(N(C)C(=O)c3c(C)nn(-c4ccccc4)c3Cl)n2)cc1	/	/	-8	-9
CCOC(=O)/C(C#N)=C\c1ccc(OCC(=O)Nc2ccc(C)cc2C)c(OC)c1	/	/	-23	15
COc1ccc(Cl)cc1NC(=O)Cn1c(=O)n2nc(C)nc2c2ccccc21	5	7	78*	-15	PLK1 confirm=-6;TR-FRET interf=-51
Cn1c(CSCc2ccc(F)cc2)nnc1SCC(=O)Nc1nccs1	4	8	52*	0
O=C1C(=O)N(CCO)C(c2ccccc2)/C1=C(\O)c1ccccc1 (stereo not drawn)	4	4	55*	-8
CCC(C)Sc1nnc(Cc2cc(=O)[nH]c(=O)[nH]2)n1-c1ccc(F)cc1 (stereo not drawn)	-7	1	72*	16	PLK1 confirm=-8;TR-FRET interf=-49
Cc1nc(=O)c(-c2ccccc2)c(C)n1-c1ccc(O)c(C(=O)O)c1	7	-1	/	/
SMILES	PKA inh	ROCK2 blocker	PLK1 inh	Plk1 PBD FP	others
CCOc1ccc(-n2c(SCC(=O)NCc3ccco3)nnc2-c2c[nH]c3ccccc23)cc1	/	/	-16	-7
CC1CCN(c2ncnc3nc[nH]c23)CC1	/	/	81*	12	PLK1 confirm=74*;TR-FRET interf=-47
O=C(Nc1ccncc1)C1CCCN(S(=O)(=O)c2cccc3cccnc23)C1 (stereo not drawn)	11	75*	3	10
COC(=O)c1[nH]c2ccc(Cl)cc2c1NC(=O)CN1CCC(C(N)=O)CC1	9	4	72*	2	PLK1 confirm=-10;TR-FRET interf=-48
O=C1c2cccc(Cl)c2C(=O)c2c1cccc2N1CCCC1	/	/	-13	11
O=C(O)c1ccccc1C1=Nc2ccc(O)cc2Oc2cc(O)ccc21	5	2	4	50*
Cn1c(CSCc2ccc(Cl)cc2)nnc1SCC(=O)Nc1nccs1	/	/	13	-4
